The values below come from PubChem BioAssay (NCI).

Compounds without any hit were thinned out: in the full panel of roughly 79,000, 15% have a hit. Values without a mark were called inactive. The source made the active and inactive calls. Rule as the data show it: active = growth inhibition above about 70%; inactive = the rest.

A short description of assay [1]: NCI Yeast Anticancer Drug Screen. Data for the rad50 strain (AID 155).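 Also: 0% = growth of vehicle-only cultures of the same strain.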 To be noted: S. cerevisiae rad50 strain growth inhibition; at 50.0 µM; stronger effect = higher value. In outline:
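Growth of the mutant yeast was measured after compound exposure and referenced to vehicle-treated cultures.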

Assay [2] can be described thus: NCI Yeast Anticancer Drug Screen. Data for the mec2-1 strain (AID 157). The conditions noted are these: S. cerevisiae mec2-1 strain, at 50.0 µM, stronger effect = higher value. In a few lines: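 Readout is yeast growth inhibition, normalised to vehicle-treated controls, in the mec2-1 strain exposed to compound.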
Assay [3] is described as follows: NCI Yeast Anticancer Drug Screen. Data for the sgs1 mgt1 strain (AID 161).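 Also: 0% = growth of cultures given vehicle only.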 The conditions noted are these: S. cerevisiae sgs1 mgt1 strain, at 50.0 µM, stronger effect = higher value. In outline: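 Growth of a repair-deficient yeast mutant was monitored after compound treatment and expressed as inhibition relative to vehicle-treated cultures.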
Assay [4] can be described thus: NCI Yeast Anticancer Drug Screen. Data for the cln2 rad14 strain (AID 165).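 Also: 0% = growth equal to vehicle treated cultures.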 To be noted: S. cerevisiae cln2 rad14 strain, at 50.0 µM, stronger effect = higher value. In a few lines: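 Relative to vehicle controls, growth inhibition of compound-treated cln2 rad14 yeast was recorded.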
The nature of assay [5]: NCI Yeast Anticancer Drug Screen. Data for the bub3 strain (AID 167). The conditions noted are these: S. cerevisiae bub3 mutant strain, at 50.0 µM, stronger effect = higher value. In outline:
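Whole-cell yeast assay. The mutant strain was incubated with compounds, and growth inhibition was determined by comparison with vehicle-treated cells.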

Assay [6] in a line: NCI Yeast Anticancer Drug Screen. Data for the mlh1 rad18 strain (AID 175). The conditions noted are these: S. cerevisiae mlh1 rad18 strain growth inhibition; at 50.0 µM; stronger effect = higher value. In a few lines:
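Test agents were incubated with a yeast strain of defined genotype (DNA damage repair defect). Inhibition of growth was derived by comparison with vehicle-exposed cultures.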

For `O=C1Cc2c([nH]c3c(Cl)cccc23)-c2ccccc2N1`, the growth inhibition in assay [1] is -4.65%; in assay [2] it was 14.6%; in assay [3], -19.2%; in assay [4], 21.8%; in assay [5] it was 4.5%; in assay [6] it was -23.4%.
Consider `CC1(c2ccccc2)OCCS1` (stereo not given), for which the growth inhibition was 40.7% in assay [1]; 21.1% in assay [2]; 19.8% in assay [3]; 14.6% in assay [4]; 1.1% in assay [5]; 28.8% in assay [6].
For the compound `NS(=O)(=O)c1ccc(N=C2C(=O)Nc3ccccc32)cc1`, the growth inhibition in assay [1] is 1.05%; in assay [2], -6.1%; in assay [3], -14.6%; in assay [4] it was 17.6%; in assay [5] it was -23.8%; in assay [6] it was 4.95%.
Turning to `COC(=O)C(Cc1nc2ccc(Cl)cc2[nH]c1=O)/C(=N/O)C(=O)Nc1cccc(Cl)c1C` (stereo not given), the growth inhibition in assay [1] is 22.6%; in assay [2], 0.95%; in assay [3] it was 0.85%; in assay [4], -40.9%; in assay [5], 0.3%; in assay [6] it was -4.55%.
Take `C/C(=N/NC(=S)NNC(=S)N(C)c1ccccc1)c1nccc2ccccc12`: the growth inhibition in assay [1] is 85.8% (active); in assay [2] it was 87% (active); in assay [3], 86% (active); in assay [4], 79.2% (active); in assay [5] it was 76.6% (active); in assay [6] it was 79.8% (active).
Consider `CCOC(=O)C1=C(C)NC(=O)NC1c1cccc(OC)c1O` (stereo not given), for which the growth inhibition is 11% in assay [1]; 0.15% in assay [2]; 16.7% in assay [3]; 9.7% in assay [4]; 30.8% in assay [5]; 18.1% in assay [6].
Turning to `O=C(O)CCNc1ncnc2nc[nH]c12`, the growth inhibition in assay [1] is -65.5%; in assay [2], -13.2%; in assay [3], -33.5%; in assay [4], -34.6%; in assay [5], 24.4%; in assay [6], -19.9%.
As to `N[C@@H]1CCCC[C@H]1O`, the growth inhibition in assay [1] is -0.35%; in assay [2], -5.5%; in assay [3], -8.7%; in assay [4], -24.9%; in assay [5], -5.9%; in assay [6], -16.1%.
Consider `CCCc1c(C(=O)O)c(-c2cccc3ccccc23)c(CCC)c2c1-c1cccc3cccc-2c13`, for which the growth inhibition in assay [1] was 54.5%; in assay [2], 35%; in assay [3] it was 76% (active); in assay [4], 71.2% (active); in assay [5], 30.2%; in assay [6] it was 73.5% (active).
Turning to `CCOC(=O)c1oc2ccc([N+](=O)[O-])c3c2c1CCC3`, the growth inhibition is 1.8% in assay [1]; -1.95% in assay [2]; -7% in assay [3]; -2.35% in assay [4]; -64% in assay [5]; -8.05% in assay [6].
Consider `S=c1nc[nH][nH]1`, for which the growth inhibition was 21.5% in assay [1]; -3.7% in assay [2]; 15.6% in assay [3]; -8.65% in assay [4]; 1.4% in assay [5]; 21.6% in assay [6].
In the case of `O=c1[nH]c2cc([N+](=O)[O-])ccc2nc1/C(=N/Nc1ccccc1)C(O)c1ccco1` (stereo not given), the growth inhibition is 7.9% in assay [1]; -17.4% in assay [2]; 9.2% in assay [3]; 16.2% in assay [4]; 6.65% in assay [5]; 25.3% in assay [6].
As for `CC12CCC(/C(=C/N3CCCCC3)C1=O)C2(C)C` (stereo not given), the growth inhibition in assay [1] is 12.8%; in assay [2], 10.2%; in assay [3], 1.75%; in assay [4], -17.8%; in assay [5] it was 22.4%; in assay [6], 5.05%.
`COc1ccc(/C=C/[n+]2ccccc2)cc1OC`: the growth inhibition was -1.45% in assay [1]; 4.85% in assay [2]; 4.05% in assay [3]; -14.2% in assay [4]; 10.7% in assay [5]; -3.85% in assay [6].
Regarding `O=C(NC(=S)Nc1ccc(Cl)cc1C(=O)c1ccccc1)c1ccc(Cl)cc1Cl`, the growth inhibition is -32% in assay [1]; 6.9% in assay [2]; -8.45% in assay [3]; 74.4% (active) in assay [4]; -3.05% in assay [5]; -1.15% in assay [6].
With `CC(=O)NC(Cc1ccccc1)C(=O)Nc1ccc(C)cc1` (stereo not given), the growth inhibition in assay [1] was 14.3%; in assay [2], 0.55%; in assay [3] it was 15.8%; in assay [4], 16.6%; in assay [5] it was 11.4%; in assay [6] it was 14.2%.
On to `O=C(O)CCc1ccccc1C(=O)O`, for which the growth inhibition was 19.6% in assay [1]; -19.6% in assay [2]; -2% in assay [3]; -9.8% in assay [4]; -10.1% in assay [5]; 9.5% in assay [6].
Regarding `CC(C)c1ccc2nc3ccc(C(=O)NCCN(C)C)cn3c(=O)c2c1`, the growth inhibition in assay [1] is -15.8%; in assay [2], -0.25%; in assay [3], -10.4%; in assay [4] it was 2.65%; in assay [5], -1%; in assay [6] it was 9%.
`CCCN1c2c3c(O)c4c(O)c(C)c5c(c4c2O)C(=O)C(C)(O/C=C/C(OC)C(C)C(OC(C)=O)C(C)C(O)C(C)C(O)C(C)/C=C/C=C(/C)C(=O)N3C1C)O5` (stereo not given): the growth inhibition in assay [1] is 22.6%; in assay [2] it was 35.9%; in assay [3] it was 44%; in assay [4] it was 37.2%; in assay [5], 19%; in assay [6], 18.2%.
With `Oc1ccccc1/C=N/n1cnnc1`, the growth inhibition was 8.55% in assay [1]; 12.2% in assay [2]; -3.5% in assay [3]; -4.85% in assay [4]; -10.3% in assay [5]; -19.2% in assay [6].
